Measured values reported in PubChem BioAssay (NCI).
This is part of a sample that, as a whole, favours compounds with a hit. Of some 79,000 tested, about 15% had one in any assay. A number with no mark means an inactive call. Calls of active or inactive are those of the source. Cut-off read from the data, not from the text of the source: active = growth inhibition above about 70%; inactive = the rest.

Key:
[1] = NCI Yeast Anticancer Drug Screen. Data for the rad50 strain (AID 155);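 note: 0% = growth of vehicle-only cultures of the same strain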; details: S. cerevisiae rad50 strain growth inhibition; at 50.0 µM; active compounds read high
How it was run: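 Genetically altered yeast (DNA repair pathway); compound treatment; growth inhibition vs vehicle ctrl.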

[2] = NCI Yeast Anticancer Drug Screen. Data for the mec2-1 strain (AID 157); details: S. cerevisiae mec2-1 strain, at 50.0 µM, active compounds read high
How it was run: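 Cells of the genetically defined mec2-1 yeast strain are incubated with test compound. Inhibition of growth is calculated against vehicle-treated controls.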

[3] = NCI Yeast Anticancer Drug Screen. Data for the sgs1 mgt1 strain (AID 161);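 note: 0% = growth of cultures given vehicle only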; details: S. cerevisiae sgs1 mgt1 strain, at 50.0 µM, active compounds read high
How it was run: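 Mutant yeast exposed to compound; growth scored against vehicle-only wells.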

[4] = NCI Yeast Anticancer Drug Screen. Data for the cln2 rad14 strain (AID 165);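 note: 0% = growth equal to vehicle treated cultures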; details: S. cerevisiae cln2 rad14 strain, at 50.0 µM, active compounds read high
How it was run: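 The screen exposed genetically defined yeast (cln2 rad14) to test compounds and scored growth inhibition relative to vehicle-treated controls.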

[5] = NCI Yeast Anticancer Drug Screen. Data for the bub3 strain (AID 167); details: S. cerevisiae bub3 mutant strain, at 50.0 µM, active compounds read high
How it was run: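 Yeast carrying a defined mutation is treated with each compound, and growth is compared with that of vehicle-exposed cells to give inhibition.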

[6] = NCI Yeast Anticancer Drug Screen. Data for the mlh1 rad18 strain (AID 175); details: S. cerevisiae mlh1 rad18 strain growth inhibition; at 50.0 µM; active compounds read high
How it was run: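 Compound-treated yeast growth, normalised to vehicle controls. Strain bears defined DNA repair mutations.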

Compound	growth inhibition [1]	growth inhibition [2]	growth inhibition [3]	growth inhibition [4]	growth inhibition [5]	growth inhibition [6]
O=[N+]([O-])c1ccc(-c2ccccc2-c2ccccc2)cc1	3.9%	-2.8%	8.25%	-38.1%	3.5%	-22.9%
CCN(CC)c1cc2c3c(c1)CCCN3CCC2	-20.9%	-27.9%	-3.85%	2.55%	-8.1%	-0.65%
Cc1ccc(/C=N/S(=O)(=O)Cc2ccccc2)cc1	-11.6%	3.8%	10.2%	4.9%	0.15%	-0.15%
O=C(c1ccccc1)c1c(-c2ccccc2)sc2nc3ccccc3nc12	3%	18.3%	3.2%	29.1%	2.65%	11.2%
O=C(O)C1COCOC1c1ccccc1 (configuration not stated)	-1.6%	-10.3%	3%	-14.9%	-4.05%	6.9%
FC(F)(F)C(c1ccc(Cl)cc1)c1ccc(Cl)cc1	42.6%	28.8%	40.6%	34.5%	5.95%	30.6%
COC(=O)[C@@H]1[C@H]2C[C@@H]3c4[nH]c5ccccc5c4CCN3C[C@@H]2CC[C@@H]1O	1.5%	-9.55%	13.9%	2.15%	5.45%	1.25%
OC1CC2C3CCC(C3)C2C1O (configuration not stated)	-11.8%	-6.35%	-10.4%	-7.45%	9.55%	-2.95%
CCOC(=O)c1ccc2c(c1)Cc1c-2cc(Br)c(N)c1Br	78.5% (active)	3.1%	45%	9.15%	18.4%	47%
S=C(Nc1ccccc1)Nc1nc(-c2ccccc2)c(N=Nc2ccccc2)s1	29.8%	-1%	4.05%	10.1%	12.9%	2%
O=C(Nc1ccccc1)c1cc2cc(N=Nc3ccc(Br)cc3)ccc2oc1=O	4.2%	-4.7%	-0.4%	16.1%	-17.1%	-13.1%
CCOC(=O)C1CC(C)CC1=O (configuration not stated)	5.7%	-2.6%	-4.6%	-4.4%	1.35%	0.2%
CC[n+]1ccc(C#N)cc1	19.9%	-3.25%	7.85%	7.9%	2.6%	16.9%
COC(=O)C1=C(C(=O)OC)C2(C3C(SC)=CC(C)(C)CC3S1)N(Cc1ccccc1)CCN2Cc1ccccc1 (configuration not stated)	-7.65%	-5.25%	-9.95%	9.05%	-8.7%	-27.2%
Cc1c2cnccc2c(C)c2c1c1ccccc1n2CCCCCC#N	98.8% (active)	99.1% (active)	99.2% (active)	98.1% (active)	98.5% (active)	98.8% (active)
COC(=O)c1nc(N)[nH]c(=O)c1CCCCCc1c(C(=O)OC)nc(N)[nH]c1=O	-4.8%	-0.15%	-9.2%	6.5%	-0.3%	-17.6%
O=C(O)c1ccc(Cl)cc1[N+](=O)[O-]	23.4%	-8.5%	21.6%	19.9%	0.5%	25.1%
Cc1ccc(C)c(N=C2NC(=O)C(CC(=O)Nc3ccc(Cl)cc3Cl)S2)c1 (configuration not stated)	-7.5%	2.75%	-9.65%	24.7%	-10.9%	-32.6%
Cc1ccc(N=C(c2ccccc2)c2ccc([N+](=O)[O-])cc2)cc1	-16.6%	-7.05%	-21.7%	-26.9%	21.4%	-11.8%
CCCCC(CC)/C(C)=N/NC(N)=O (configuration not stated)	4.7%	9.55%	-5.3%	-9.1%	-1.15%	-11.5%
CCN(CC)c1ccc(N=Nc2nc(Cl)c(/C=C3\C(=O)c4ccccc4C3=C(C#N)C#N)s2)c(NC(C)=O)c1	18%	5.1%	14.2%	-38.6%	-12.8%	-17.6%

Compound	growth inhibition [1]	growth inhibition [2]	growth inhibition [3]	growth inhibition [4]	growth inhibition [5]	growth inhibition [6]
CCc1c(C)c(C#N)c(=S)n(C2OC(CO)C(O)C(O)C2O)c1C (configuration not stated)	-61.8%	3.95%	-19.7%	9.4%	8.35%	-4%
O=C(O)CCC(CCC(=O)O)(C(=O)O)c1ccccc1	-20.1%	-6.5%	-8.75%	-42.1%	-1.65%	-7.8%
OC1CCC(C#CC#CC2CCC(O)CC2)CC1 (configuration not stated)	2.05%	-34.2%	3.05%	2.25%	-23.7%	-1.7%
Clc1ccc(C2ON=C(c3ccccc3)N2C23CC4CC(CC(C4)C2)C3)cc1 (configuration not stated)	-23.2%	-27%	-24.1%	-0.3%	-11.9%	-0.75%
O=C(O)c1ncnn1-c1ccccc1	4.7%	18.9%	17.4%	-5.95%	18.8%	1.55%
Cc1cc(Cl)c(Cl)cc1NC(=O)c1ccc(Cl)c(Cl)c1	5.15%	23.4%	9.9%	-3.25%	45.1%	5.2%
Cc1cccc(NC(=S)NC2CCCCC2)c1	2.75%	11.7%	-3.1%	12.7%	7%	9.4%
CN1C=CC(=Cc2ccccc2)C=C1	3.3%	5.85%	-6.45%	-25%	-10.8%	1.4%
C#CCC[N+](C)(C)C	-0.75%	-12.5%	-5.2%	11.2%	-7.45%	4.55%
CC(NC(=O)C1CCCN1C(=O)OCc1ccccc1)C(=O)O (configuration not stated)	-7.7%	31.1%	-10.5%	2.1%	-13.2%	-19.6%
O=C(c1ccccc1Cl)N1CCN(c2ccccc2)CC1	12.9%	-3.4%	0%	-28.5%	9.55%	-6.85%
O=C1/C(=C/c2ccccc2)Oc2cc(O)ccc21	31.9%	-13.8%	33%	30.4%	27.4%	34.9%
Cc1onc(-c2c(F)cccc2Cl)c1C(=O)Nc1cc2cc([N+](=O)[O-])ccc2oc1=O	12.3%	-13.7%	2.3%	8.15%	2.8%	12.5%
O=C(Nc1ccc(F)cc1)C(Br)C(Br)c1ccccc1 (configuration not stated)	91% (active)	88.2% (active)	93.9% (active)	49%	81.5% (active)	95.5% (active)
OC1(c2ccccc2)c2ccccc2NC2=NCCN21 (configuration not stated)	-14.7%	-12.4%	-10.7%	-10.5%	-45.9%	-16.9%
COc1c([N+](=O)[O-])ccc(C(OC(C)=O)OC(C)=O)c1OC(C)=O	33.9%	23.1%	55.8%	2.35%	31.9%	29.4%
CC1(C)C(=O)/C=C\C(=O)C(C)(C)C(=O)/C=C\C(=O)C(C)(C)C2=CC=C(O2)C(C)(C)C(=O)/C=C\C1=O	14.9%	12.2%	-2.4%	20.9%	7.9%	14.4%
CC(C=O)C1CCCCC1 (configuration not stated)	9.15%	10.1%	0.6%	7.4%	8.95%	5.6%
Cc1ccc(S)c(C(O)(C(F)(F)F)C(F)(F)F)c1	-4.75%	3.65%	11.7%	3.55%	8.3%	23.2%
O=c1[nH]cnc2ncnn12	20%	4.2%	9.65%	19.2%	21%	16.4%
O=c1c2c(sc3ccccc13)CCC2	1.95%	18.6%	-1.55%	46.9%	-11.8%	-0.9%
